Test results published in PubChem BioAssay (NCI).
Several values for one entry are separate records, joined by “and”; a condition that tells them apart may be missing. Identical values can stand only once. About 79,000 compounds went through this panel and 15% of them were active in at least one assay; those are over-represented in the sample as a whole. The source holds several records for some structures; these can differ, active in one and inactive in another. Activity calls are given as the source filed them. Rule as the data show it: active = growth inhibition above about 70%; inactive = the rest.

Tests used:
[1] = NCI Yeast Anticancer Drug Screen. Data for the mec2-1 strain (AID 157); details: S. cerevisiae mec2-1 strain, stronger effect = higher value
Outline: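 Vehicle-treated cultures served as reference for growth inhibition of compound-exposed mec2-1 yeast.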

[2] = NCI Yeast Anticancer Drug Screen. Data for the rad14 strain (AID 159);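 also: 0% = growth of vehicle-treated control cultures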; details: S. cerevisiae rad14 strain growth inhibition, stronger effect = higher value
Outline: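 Here, inhibition of yeast growth was measured after compound exposure, using a strain with a genetic defect in DNA damage repair and vehicle-treated cultures as the reference.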

[3] = NCI Yeast Anticancer Drug Screen. Data for the sgs1 mgt1 strain (AID 161);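 also: 0% = growth of cultures given vehicle only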; details: S. cerevisiae sgs1 mgt1 strain, stronger effect = higher value
Outline: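 Genetically altered yeast, compound exposure, growth inhibition relative to vehicle.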

[4] = NCI Yeast Anticancer Drug Screen. Data for the CLN2oe strain (AID 163);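 also: 0% = growth of vehicle-only control cultures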; details: S. cerevisiae CLN2oe strain, stronger effect = higher value
Outline: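 Inhibition relative to vehicle-treated yeast is reported. Cells: strain with genetic alteration in cell-cycle control, grown with compound.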

[5] = NCI Yeast Anticancer Drug Screen. Data for the cln2 rad14 strain (AID 165);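 also: 0% = growth equal to vehicle treated cultures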; details: S. cerevisiae cln2 rad14 strain, stronger effect = higher value
Outline: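 Each compound was tested on cln2 rad14 yeast. Inhibition of growth was calculated against vehicle-exposed controls.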

[6] = NCI Yeast Anticancer Drug Screen. Data for the bub3 strain (AID 167); details: S. cerevisiae bub3 mutant strain, stronger effect = higher value
Outline: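 Whole-cell yeast assay. The mutant strain was incubated with compounds, and growth inhibition was determined by comparison with vehicle-treated cells.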

[7] = NCI Yeast Anticancer Drug Screen. Data for the wt2 strain (AID 169);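 also: 0% = growth of vehicle-treated yeast cultures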; details: S. cerevisiae wt2 strain growth inhibition, stronger effect = higher value
Outline: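 Inhibition of yeast growth was determined after compound treatment, normalised to controls receiving only vehicle.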

[8] = NCI Yeast Anticancer Drug Screen. Data for the mlh1 strain (AID 171);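 also: 0% = growth of vehicle-treated control cultures of the same strain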; details: S. cerevisiae mlh1 strain growth inhibition, stronger effect = higher value
Outline: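 Vehicle-normalised growth inhibition of a repair- or checkpoint-altered yeast strain following compound treatment.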

[9] = NCI Yeast Anticancer Drug Screen. Data for the sgs1 strain (AID 173);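 also: 0% = growth of vehicle-only control cultures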; details: S. cerevisiae sgs1 mutant, stronger effect = higher value
Outline: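 Screen format: yeast with repair or checkpoint alterations, compound exposure, growth read relative to vehicle.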

[10] = NCI Yeast Anticancer Drug Screen. Data for the mlh1 rad18 strain (AID 175); details: S. cerevisiae mlh1 rad18 strain growth inhibition, stronger effect = higher value
Outline: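 Vehicle-treated cultures served as the reference for growth inhibition in a yeast strain carrying DNA damage repair alterations exposed to each compound.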

[11] = NCI Yeast Anticancer Drug Screen. Data for the rad18 strain (AID 177); details: S. cerevisiae rad18 mutant growth inhibition, stronger effect = higher value
Outline: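 Test articles were incubated with altered yeast defective in DNA damage repair. Results are given as inhibition of growth versus vehicle.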

[12] = NCI Yeast Anticancer Drug Screen. Data for the wt1 strain (AID 149);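 also: 0% = growth of vehicle-treated wt1 cultures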; details: S. cerevisiae wt1 strain (SPY 50644) growth inhibition, stronger effect = higher value
Outline: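 Measured: growth of wt1 yeast under compound versus vehicle treatment, reported as inhibition.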

[13] = NCI Yeast Anticancer Drug Screen. Data for the rad50EPP+ strain (AID 151);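 also: 0% = growth of vehicle-treated control cultures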; details: S. cerevisiae rad50 mutant strain, stronger effect = higher value
Outline: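 In this screen, rad50EPP+ yeast were exposed to compounds. Growth inhibition was scored against vehicle-treated controls.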

[14] = NCI Yeast Anticancer Drug Screen. Data for the mgt1 strain (AID 153); details: S. cerevisiae mgt1 mutant growth inhibition, stronger effect = higher value
Outline: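 mgt1 strain exposed; growth vs vehicle control recorded as inhibition.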

[15] = NCI Yeast Anticancer Drug Screen. Data for the rad50 strain (AID 155);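 also: 0% = growth of vehicle-only cultures of the same strain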; details: S. cerevisiae rad50 strain growth inhibition, stronger effect = higher value
Outline: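 Growth of the mutant yeast was measured after compound exposure and referenced to vehicle-treated cultures.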

[16] = at 5.0 µM (retest, dose inferred, filed as 0.5)
[17] = at 50.0 µM (retest, dose inferred, filed as 5.0)

Measured: growth inhibition

Cc1ccnc(NS(=O)(=O)c2ccc(Nc3c4ccccc4nc4ccccc34)cc2)n1
inactive: [2]; at 1.2 µM 10% | [2]; at 3.7 µM 10% | [2]; at 11.0 µM 26% | [2]; at 33.0 µM 58% | [3]; [16] 14% | [4]; at 1.2 µM 13% | [4]; at 3.7 µM 1% | [4]; at 11.0 µM 14% | [4]; at 33.0 µM 39% | [4]; at 100.0 µM 60% | [5]; [16] 17% | [5]; [17] 35% | [5]; at 50.0 µM 35.5% | [6]; at 1.2 µM -12% | [6]; at 3.7 µM -21% | [6]; [16] 26% | [6]; at 11.0 µM -20% | [6]; at 33.0 µM 30% | [6]; [17] 44% | [6]; at 100.0 µM 63% | [7]; at 1.2 µM -10% | [7]; at 3.7 µM -18% | [7]; at 11.0 µM -3% | [7]; at 33.0 µM 44% | [8]; at 1.2 µM 37% | [8]; at 3.7 µM 33% | [8]; at 11.0 µM 54% | [8]; at 33.0 µM 66% | [9]; at 1.2 µM 24% | [9]; at 3.7 µM 26% | [9]; at 11.0 µM 43% | [9]; at 33.0 µM 69% | [10]; [16] 26% | [10]; at 50.0 µM 37.7% | [11]; at 1.2 µM 16% | [11]; at 3.7 µM 19% | [11]; at 11.0 µM 36% | [11]; at 33.0 µM 65%
active: [1]; at 100.0 µM 83% | [2]; at 100.0 µM 81% | [3]; [17] 74% | [3]; at 50.0 µM 77.6% | [6]; at 50.0 µM 76.2% | [7]; at 100.0 µM 74% | [8]; at 100.0 µM 84% | [9]; at 100.0 µM 86% | [10]; [17] 74% | [11]; at 100.0 µM 79%

Cc1nc2ccc(Br)cc2c(=O)n1-c1ccc(NC2OCC(O)C(O)C2O)cc1 (stereo unspecified)
inactive: [12]; at 1.2 µM 3% | [12]; at 3.7 µM 9% | [12]; at 11.0 µM 12% | [12]; at 33.0 µM 32% | [13]; at 1.2 µM 1% | [13]; at 3.7 µM -1% | [13]; at 11.0 µM -1% | [13]; at 33.0 µM 5% | [13]; at 100.0 µM 13% | [14]; at 1.2 µM 6% | [14]; at 3.7 µM 9% | [14]; at 11.0 µM 24% | [14]; at 33.0 µM 41% | [15]; at 1.2 µM -3% | [15]; at 3.7 µM 17% | [15]; [16] 11% | [15]; at 11.0 µM 14% | [15]; at 33.0 µM 53% | [15]; [17] 0% | [15]; at 50.0 µM 62.1% and 46.9% | [1]; at 1.2 µM 12% | [1]; at 3.7 µM 14% | [1]; [16] 1% | [1]; at 11.0 µM 23% | [1]; at 33.0 µM 54% | [1]; [17] 45% | [1]; at 50.0 µM 38.2% and 56.2% | [2]; at 1.2 µM 4% | [2]; at 3.7 µM 5% | [2]; at 11.0 µM 14% | [2]; at 33.0 µM 32% | [3]; [16] -3% | [3]; [17] 34% | [3]; at 50.0 µM 64% and 0.15% | [4]; at 1.2 µM 5% | [4]; at 3.7 µM 11% | [4]; at 11.0 µM 14% | [4]; at 33.0 µM 39% | [4]; at 100.0 µM 48% | [5]; [16] -3% | [5]; [17] 53% | [5]; at 50.0 µM -15.2% and 12.8% | [6]; at 1.2 µM 4% | [6]; at 3.7 µM 8% | [6]; [16] 7% | [6]; at 11.0 µM 17% | [6]; at 33.0 µM 49% | [6]; [17] 60% | [7]; at 1.2 µM 1% | [7]; at 3.7 µM 4% | [7]; at 11.0 µM 14% | [7]; at 33.0 µM 43% | [8]; at 1.2 µM 9% | [8]; at 3.7 µM 9% | [8]; at 11.0 µM 19% | [8]; at 33.0 µM 52% | [9]; at 1.2 µM 6% | [9]; at 3.7 µM 12% | [9]; at 11.0 µM 25% | [9]; at 33.0 µM 61% | [10]; [16] -38% | [10]; at 50.0 µM 62.4% and 13.8% | [11]; at 1.2 µM 4% | [11]; at 3.7 µM 6% | [11]; at 11.0 µM 18% | [11]; at 33.0 µM 55%
active: [12]; at 100.0 µM 70% | [14]; at 100.0 µM 81% | [15]; at 100.0 µM 86% | [1]; at 100.0 µM 90% | [2]; at 100.0 µM 79% | [6]; at 100.0 µM 90% | [7]; at 100.0 µM 86% | [8]; at 100.0 µM 90% | [9]; at 100.0 µM 89% | [10]; [17] 79% | [11]; at 100.0 µM 91%
73.2% (active) and -5.1% (inactive): [6]; at 50.0 µM
